The text below walks through data of PubChem BioAssay (NCATS).

Inconclusive results are not listed. Values without a mark were called inactive. Calls of active or inactive are those of the source. The call rests on the fitted dose curve; in most records, active means well fitted curve in the direction sought with a large enough effect; inconclusive means small, poorly fitted or top-dose-only effect, or another doubt; inactive means no such curve, though single readings can be large; an effect the other way counts as inactive or inconclusive.

One assay concerns MKL-2. As to the kind of experiment: qHTS assay to identify novel small-molecules to repurpose for Merkel cell carcinoma treatment (AID 1296009). Further: nearly all actives have a fitted effect of over 60% in size. The conditions noted are these: MCC and control cell lines, CellTiter-Glo viability, 72 h; series mostly up to 46 µM. The gist of the method:
(§1)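 Cell viability measured by CellTiter-Glo following 72 hr compound treatment at 37 degree celsius, with NPC and MIPE libraries tested in 8- and 11-point concentration series.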

Another assay concerns C33A. The assay is described as follows: Primary qHTS to identify gynecologic anti-cancer compounds using libraries of approved drugs and bioactive compounds (AID 1345084). Further: nearly all actives have a fitted effect of over 55% in size. The conditions noted are these: Gynecologic cancer cell panel viability, ATPlite luminescence, 48 h; series mostly up to 57.5 µM. The procedure, abridged: (§2)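 Cells, 1,000 per well, plated 16 h, then exposed 48 h at 37 C to compounds. Viability by ATPlite luminescence after 15 min at room temperature.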
On the technique in general: Quantitative high-throughput screening tests each substance at several concentrations.

The test system of the next assay is CAOV3. The assay is described as above. To be noted: Gynecologic cancer cell panel viability, ATPlite luminescence, 48 h; series mostly up to 57.5 µM. The gist of the method:
as §2
A general note: ATP-based viability assays read luminescence as a measure of living cells.

The next assay concerns Es-2. Described as above. The conditions noted are these: Gynecologic cancer cell panel viability, ATPlite luminescence, 48 h; series mostly up to 57.5 µM. The gist of the method: as §2
The test system of the next assay is Hek293T. The description is as above. The conditions noted are these: Gynecologic cancer cell panel viability, ATPlite luminescence, 48 h, control line for the selectivity index; series mostly up to 57.5 µM. The procedure, abridged:
as §2

For the next assay, the system named is PA-1. The description is as above. The conditions noted are these: Gynecologic cancer cell panel viability, ATPlite luminescence, 48 h; series mostly up to 57.5 µM. The procedure, abridged: as §2
Another assay relates to Tov112D. Described as above. The conditions noted are these: Gynecologic cancer cell panel viability, ATPlite luminescence, 48 h; series mostly up to 57.5 µM. The procedure, abridged:
as §2

A short description of assay [1]: qHTS assay to identify inhibitors of the type 1 interferon - major histocompatibility complex class I in skeletal muscle: Counter screen cell viability and HiBit confirmation (AID 1347412). On all read-outs here: nearly all actives have a fitted effect of over 60% in size. To be noted: iHSKM muscle cells + IFN-b, HiBiT or CellTiter-Glo, 24 h; for activity change, negative = inhibition: at 45.9 µM (top of the series). The procedure, abridged: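 Luminescence read-out: Nano-Glo HiBiT lytic signal from C-terminally HiBiT-tagged HLA-B in CRISPR-edited human myoblasts, plus CellTiter Glo ATP as viability counter screen. IFN-beta 4.0 ng/ml; 24 hrs treatment at 37 C, 5% CO2.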

For the next assay, the system named is UISO. As to the kind of experiment: qHTS assay to identify novel small-molecules to repurpose for Merkel cell carcinoma treatment (AID 1296009). Further: nearly all actives have a fitted effect of over 60% in size. To be noted: MCC and control cell lines, CellTiter-Glo viability, 72 h; series mostly up to 46 µM. The gist of the method:
as §1

The subject of another assay is HeLa. The assay is described as follows: Primary qHTS to identify gynecologic anti-cancer compounds using libraries of approved drugs and bioactive compounds (AID 1345084). Further: nearly all actives have a fitted effect of over 55% in size. To be noted: Gynecologic cancer cell panel viability, ATPlite luminescence, 48 h; series mostly up to 57.5 µM. The procedure, abridged:
as §2

The next assay relates to JEG-3. The description is as above. To be noted: Gynecologic cancer cell panel viability, ATPlite luminescence, 48 h; series mostly up to 57.5 µM. The procedure, abridged: as §2
The next assay has as its system OV90. Described as above. The conditions noted are these: Gynecologic cancer cell panel viability, ATPlite luminescence, 48 h; series mostly up to 57.5 µM. The gist of the method:
as §2

Another assay relates to SKOV3. The description is as above. The conditions noted are these: Gynecologic cancer cell panel viability, ATPlite luminescence, 48 h; series mostly up to 57.5 µM. The procedure, abridged: as §2
The test system of another assay is WaGa. As to the kind of experiment: qHTS assay to identify novel small-molecules to repurpose for Merkel cell carcinoma treatment (AID 1296009). Further: nearly all actives have a fitted effect of over 60% in size. To be noted: MCC and control cell lines, CellTiter-Glo viability, 72 h; series mostly up to 46 µM. The procedure, abridged:
as §1

For another assay, the system named is CASKI. The assay is described as follows: Primary qHTS to identify gynecologic anti-cancer compounds using libraries of approved drugs and bioactive compounds (AID 1345084). Further: nearly all actives have a fitted effect of over 55% in size. To be noted: Gynecologic cancer cell panel viability, ATPlite luminescence, 48 h; series mostly up to 57.5 µM. The procedure, abridged: as §2
In the next assay the test system is Tov-21-G. The description is as above. The conditions noted are these: Gynecologic cancer cell panel viability, ATPlite luminescence, 48 h; series mostly up to 57.5 µM. The procedure, abridged: as §2
On the % scale 0 is the no-effect control and ±100 the full control effect; potency means the concentration at half of the fitted maximal effect.

Consider `COc1cccc2nc(-c3cccs3)nc(NN3C(=O)C=C(C)C3=O)c12`, for which the Potency in the assay on MKL-2 is 935 nM (active); with C33A, 31600 nM (active); in the assay with CAOV3, 15800 nM (active); in the assay with Es-2, 2510 nM (active); in the assay with Hek293T it was 1410 nM (active); in the assay on PA-1, 1580 nM (active). Besides, the Potency with Tov112D is 891 nM (active); in [1] (HiBiT) it was 2790 nM (active). In [1] (Viability), the activity change, negative = inhibition is 41.4%.
In the case of `CNC(=O)CN1CCC(Oc2cc3c(Nc4cccc(Cl)c4F)ncnc3cc2OC)CC1`, the Potency entry in the assay with MKL-2, in the assay on CAOV3, in the assay with Es-2, with HeLa, with Hek293T and with JEG-3 was “inactive” each time. For the same compound, the Potency entry in the assay on OV90, in the assay on PA-1 and in the assay with Tov112D was “inactive” in each case. Moreover, the Potency in the assay on UISO is 118 nM (active); in the assay with SKOV3, 14100 nM (active).
For `C[C@]1(CO)CN(c2cc(C(=O)Nc3ccc4c(c3)-c3c(c(C(N)=O)nn3-c3ccc(F)cc3)CC4)c(Cl)cn2)C[C@@]1(C)CO`, the figures for the Potency in the assay with UISO, in the assay with WaGa and in the assay with PA-1 were 9350 nM (active), 18700 nM (active) and 11200 nM (active), respectively. The Potency entry in the assay on CAOV3, in the assay with HeLa, in the assay with Hek293T, in the assay with JEG-3 and in the assay with OV90 was “inactive” each time.
As for `COc1cc(=C2C=c3ccccc3=N2)[nH]c1=Cc1[nH]c(C)cc1C`, the values for the Potency with UISO and with WaGa were 13200 nM (active) and 23500 nM (active), respectively.
Take `COc1cc(C(=O)N2CCC(N3CCN(C)CC3)CC2)ccc1Nc1ncc2c(n1)N(C)c1ccccc1C(=O)N2C`: the Potency in the assay on MKL-2 is 2350 nM (active); in the assay on WaGa, 16600 nM (active); in the assay with SKOV3, 8910 nM (active). Further, the Potency result in the assay on C33A, with Es-2, in the assay on Hek293T, with JEG-3 and in the assay on OV90 was “inactive” in each case. The activity change, negative = inhibition in assay [1] (Viability) is -1.11%.
Turning to `Cn1c2ccccc2c2c3c(c4c5ccccc5n(CCC#N)c4c21)CNC3=O`, the Potency in the assay with UISO is 2090 nM (active); with WaGa, 6620 nM (active); in the assay with SKOV3, 17800 nM (active). The Potency entry in the assay on C33A, with CASKI, in the assay on HeLa, in the assay on Hek293T, in the assay on JEG-3 and in the assay on OV90 was “inactive” in each case. Also, in the assay on Tov112D, the Potency entry is “inactive”.
Consider `CN(C)Cc1c(C(=O)NCCOc2ccc(C(=O)NO)cc2)oc2ccccc12`, for which the Potency with MKL-2 is 662 nM (active); in the assay with WaGa, 332 nM (active); in the assay with C33A, 4470 nM (active); in the assay with CASKI it was 3980 nM (active); in the assay on Es-2, 5010 nM (active); in the assay on HeLa it was 2820 nM (active). Besides, the Potency is 2820 nM (active) in the assay with Hek293T; 3550 nM (active) in the assay on JEG-3; 1580 nM (active) with OV90; 1000 nM (active) in the assay with PA-1; 7080 nM (active) in the assay with SKOV3; 7940 nM (active) in the assay with Tov-21-G. Moreover, the Potency in the assay with Tov112D was 3160 nM (active); in assay [1] (HiBiT) it was 787 nM (active). Besides, the activity change, negative = inhibition in assay [1] (Viability) is -5.27%.
On to `Cc1cc(Nc2cc(N3CCN(C)CC3)nc(Sc3ccc(NC(=O)C4CC4)cc3)n2)n[nH]1`, for which the Potency result with MKL-2, with UISO, in the assay on C33A, with Es-2, with JEG-3 and in the assay on Tov-21-G was “inactive” throughout.
`Cc1c(CN2CCN(S(C)(=O)=O)CC2)sc2c(N3CCOCC3)nc(-c3cnc(N)nc3)nc12`: the Potency in the assay with MKL-2 is 118 nM (active); in the assay on UISO it was 264 nM (active); in the assay on C33A, 1580 nM (active); with CASKI, 708 nM (active); in the assay with HeLa, 2000 nM (active); in the assay on Hek293T, 501 nM (active). Also, the Potency with OV90 is 1410 nM (active); in the assay with PA-1 it was 1580 nM (active); in the assay on SKOV3, 562 nM (active); in the assay with Tov-21-G it was 2000 nM (active).
As for `Cc1cnc(Nc2ccc(F)cc2Cl)nc1-c1c[nH]c(C(=O)N[C@H](CO)c2cccc(Cl)c2)c1`, the Potency in the assay on MKL-2 was 14800 nM (active); with UISO it was 2640 nM (active); with CASKI, 25100 nM (active); with Es-2, 20000 nM (active); in the assay with HeLa, 31600 nM (active); in the assay with PA-1 it was 31600 nM (active). In the assay with Tov-21-G, the Potency was 28200 nM (active). Further, the Potency result in the assay on JEG-3 is “inactive”.
Consider `COc1ccc(C=Cc2cc(OC)c(OC)c(OC)c2)cc1O`, for which the Potency entry in the assay on MKL-2 and in the assay on WaGa was “inactive” each time.
As to `CNC(=O)c1ccccc1Nc1nc(Nc2ccc(N3CCOCC3)cc2OC)ncc1Cl`, the Potency entry with MKL-2 and in the assay with JEG-3 was “inactive” in each case. Also, the Potency with UISO was 1480 nM (active); in the assay with CASKI, 10000 nM (active); with HeLa, 5010 nM (active); in the assay on OV90 it was 1000 nM (active); with PA-1, 14100 nM (active); in the assay on SKOV3, 11200 nM (active). The Potency was 12600 nM (active) with Tov-21-G and 1400 nM (active) in [1] (HiBiT).
Consider `CCn1nnc2c(N3CCOCC3)nc(-c3ccc(NC(=O)Nc4ccc(C(=O)N5CCN(C)CC5)cc4)cc3)nc21`, for which the Potency with MKL-2 was 10.5 nM (active); in the assay on UISO, 33.2 nM (active); with CAOV3, 316 nM (active); in the assay with CASKI, 251 nM (active); in the assay with Es-2, 1120 nM (active); in the assay with Hek293T, 631 nM (active). Also, the Potency in the assay with PA-1 was 398 nM (active); in the assay with SKOV3, 316 nM (active); with Tov-21-G, 224 nM (active); in [1] (Viability), 991 nM (active). Besides, the Potency result with C33A is “inactive”.
For the compound `COc1ccc(F)c(F)c1C(=O)c1cnc(NC2CCN(S(C)(=O)=O)CC2)nc1N`, the Potency in the assay with MKL-2 is 11800 nM (active); in the assay with UISO, 2960 nM (active); in the assay on C33A it was 10000 nM (active); with CASKI it was 10000 nM (active); in the assay with Es-2, 3160 nM (active); in the assay with HeLa, 2820 nM (active). Besides, the Potency was 3550 nM (active) in the assay with Hek293T, 2510 nM (active) in the assay with PA-1, 7940 nM (active) in the assay on Tov112D and 1110 nM (active) in assay [1] (HiBiT). The activity change, negative = inhibition in assay [1] (Viability) was 14.1%.
Take `O=C(Nc1cn[nH]c1-c1nc2ccc(CN3CCOCC3)cc2[nH]1)NC1CC1`: the Potency is 26400 nM (active) in the assay on MKL-2; 8330 nM (active) in the assay with UISO; 14100 nM (active) in the assay on C33A; 2000 nM (active) with CASKI; 14100 nM (active) in the assay on Es-2; 7940 nM (active) in the assay with Hek293T. Besides, the Potency with OV90 is 11200 nM (active); with PA-1, 8910 nM (active); in the assay on SKOV3 it was 10000 nM (active); in the assay on Tov-21-G, 2240 nM (active); with Tov112D, 11200 nM (active); in assay [1] (HiBiT), 1980 nM (active). Moreover, the activity change, negative = inhibition in assay [1] (Viability) was 61.5%.
On to `CN1CC[C@@H](c2c(O)cc(O)c3c(=O)cc(-c4ccccc4Cl)oc23)[C@@H](O)C1`, for which, in the assay with UISO, the Potency was 264 nM (active).
In the case of `Cc1cc(N2CCOCC2)cc2[nH]c(-c3c(NC[C@@H](O)c4cccc(Cl)c4)cc[nH]c3=O)nc12`, the Potency result in the assay with MKL-2, with C33A, in the assay with Es-2 and with JEG-3 was “inactive” throughout. The Potency is 1320 nM (active) with UISO, 14100 nM (active) with PA-1, 14100 nM (active) in the assay with SKOV3 and 6250 nM (active) in assay [1] (HiBiT).
